Test results reported in PubChem BioAssay AID1159580 (chemical genetic matrix, 2015).
Out of some 5,500 compounds screened, about 2,000 (36%) were called active. Inconclusive results (about 18%) are left out. No stated cut-off is given here; in the data, active means normalized growth mostly below about 0.91 (no sharp cut-off); inconclusive means no clear call, values can overlap the other calls; inactive means mostly above about 0.92. Some of the results follow.

Assay: chemical genetic growth profiling, strain panel (AID 1159580);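 further: tested at 20 µM; growth read once vehicle control cultures reached saturation at 30 °C; 1 = growth at the plate median or of vehicle wells; lower values mean less growth of the strain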
Conditions: growth OD

Measured: normalized growth

Cc1ccc(C(C)C)cc2c(C)ccc1-2
inactive: S. cerevisiae deletion strains, locus YJR043C, strain POL32, hits give low values 0.977 | S. cerevisiae deletion strains, locus YJR066W, strain TOR1, hits give low values 0.925 | S. cerevisiae deletion strains, locus YKL009W, strain mrt4, hits give low values 1.04 | S. cerevisiae deletion strains, locus YKL068W, hits give low values 1 | S. cerevisiae deletion strains, locus YKL085W, strain MDH1 (second series), hits give low values 1 | S. cerevisiae deletion strains, locus YKL085W, strain MDH1, hits give low values 1 | S. cerevisiae deletion strains, locus YKL160W, strain elf1, hits give low values 0.989 | S. cerevisiae deletion strains, locus YKL190W, strain CNB1, hits give low values 0.986 | S. cerevisiae deletion strains, locus YKR001C, strain vps1, hits give low values 1 | S. cerevisiae deletion strains, locus YKR026C, strain gcn3, hits give low values 1 | S. cerevisiae deletion strains, locus YKR091W, strain srl3, hits give low values 1 | S. cerevisiae deletion strains, locus YLL001W, strain dnm1, hits give low values 0.976 | S. cerevisiae deletion strains, locus YLL026W, hits give low values 0.998 | S. cerevisiae deletion strains, locus YLL041C, strain sdh2, hits give low values 1.01 | S. cerevisiae deletion strains, locus YLR027C, strain aat2, hits give low values 0.991 | S. cerevisiae deletion strains, locus YLR039C, strain RIC1, hits give low values 0.92 | S. cerevisiae deletion strains, locus YLR058C, strain SHM2, hits give low values 1 | S. cerevisiae deletion strains, locus YLR102C, strain apc9, hits give low values 1.02 | S. cerevisiae deletion strains, locus YLR113W, strain HOG1, hits give low values 1.03 | S. cerevisiae deletion strains, locus YLR221C, strain rsa3, hits give low values 1.02 | S. cerevisiae deletion strains, locus YLR258W, strain gsy2, hits give low values 0.999 | S. cerevisiae deletion strains, locus YLR262C, strain YPT6 (second series), hits give low values 1.01 | S. cerevisiae deletion strains, locus YLR262C, strain YPT6, hits give low values 0.909 | S. cerevisiae deletion strains, locus YLR268W, strain sec22, hits give low values 1.01 | S. cerevisiae deletion strains, locus YLR320W, strain mms22, hits give low values 1.01 | S. cerevisiae deletion strains, locus YLR330W, strain CHS5, hits give low values 1 | S. cerevisiae deletion strains, locus YLR342W, strain FKS1 (second series), hits give low values 0.944 | S. cerevisiae deletion strains, locus YLR342W, strain FKS1, hits give low values 1.03 | S. cerevisiae deletion strains, locus YLR357W, strain rsc2, hits give low values 0.982 | S. cerevisiae deletion strains, locus YLR370C, strain arc18, hits give low values 0.995 | S. cerevisiae deletion strains, locus YLR371W, strain rom2, hits give low values 1 | S. cerevisiae deletion strains, locus YLR384C, strain iki3, hits give low values 0.997 | S. cerevisiae deletion strains, locus YLR418C, strain cdc73, hits give low values 0.962 | S. cerevisiae deletion strains, locus YML016C, strain PPZ1, hits give low values 1 | S. cerevisiae deletion strains, locus YML032C, strain rad52, hits give low values 1.03 | S. cerevisiae deletion strains, locus YML120C, strain ndi1, hits give low values 1 | S. cerevisiae deletion strains, locus YML124C, strain tub3, hits give low values 1.02 | S. cerevisiae deletion strains, locus YMR058W, strain fet3, hits give low values 1.01 | S. cerevisiae deletion strains, locus YMR078C, strain ctf18, hits give low values 1.02 | S. cerevisiae deletion strains, locus YMR125W, strain sto1, hits give low values 1 | S. cerevisiae deletion strains, locus YMR129W, hits give low values 1.01 | S. cerevisiae deletion strains, locus YMR205C, strain PFK2, hits give low values 0.981 | S. cerevisiae deletion strains, locus YMR223W, strain ubp8, hits give low values 1.02 | S. cerevisiae deletion strains, locus YMR231W, strain pep5, hits give low values 0.978 | S. cerevisiae deletion strains, locus YMR263W, strain SAP30, hits give low values 0.993 | S. cerevisiae deletion strains, locus YMR307W, strain GAS1, hits give low values 0.914 | S. cerevisiae deletion strains, locus YNL067W, strain RPL9B, hits give low values 0.993 | S. cerevisiae deletion strains, locus YNL071W, strain lat1, hits give low values 0.991 | S. cerevisiae deletion strains, locus YNL183C, strain NPR1, hits give low values 0.981 | S. cerevisiae deletion strains, locus YNL209W, strain ssb2, hits give low values 1.01 | S. cerevisiae deletion strains, locus YNL233W, strain BNI4, hits give low values 0.989 | S. cerevisiae deletion strains, locus YNL248C, strain rpa49, hits give low values 1.02 | S. cerevisiae deletion strains, locus YNL250W, strain rad50, hits give low values 1.05 | S. cerevisiae deletion strains, locus YNL271C, strain bni1, hits give low values 1.03 | S. cerevisiae deletion strains, locus YNL298W, strain CLA4, hits give low values 1.02 | S. cerevisiae deletion strains, locus YNL307C, strain MCK1, hits give low values 0.995 | S. cerevisiae deletion strains, locus YNL322C, strain KRE1 (second series), hits give low values 0.994 | S. cerevisiae deletion strains, locus YNR049C, strain mso1, hits give low values 1 | S. cerevisiae deletion strains, locus YNR052C, strain pop2, hits give low values 1.02 | S. cerevisiae deletion strains, locus YOL006C, strain TOP1, hits give low values 1.02 | S. cerevisiae deletion strains, locus YOL012C, strain htz1 0.644 | S. cerevisiae deletion strains, locus YOL147C, strain pex11, hits give low values 1.03 | S. cerevisiae deletion strains, locus YOR001W, strain rrp6, hits give low values 1.04 | S. cerevisiae deletion strains, locus YOR061W, strain CKA2, hits give low values 1.01 | S. cerevisiae deletion strains, locus YOR069W, strain VPS5, hits give low values 1 | S. cerevisiae deletion strains, locus YOR070C, strain gyp1, hits give low values 0.994 | S. cerevisiae deletion strains, locus YOR080W, strain dia2, hits give low values 1.01 | S. cerevisiae deletion strains, locus YOR083W, strain WHI5, hits give low values 0.987 | S. cerevisiae deletion strains, locus YOR106W, strain vam3, hits give low values 1.01 | S. cerevisiae deletion strains, locus YOR136W, strain idh2, hits give low values 1.03 | S. cerevisiae deletion strains, locus YOR144C, strain elg1, hits give low values 1.02 | S. cerevisiae deletion strains, locus YOR184W, strain ser1, hits give low values 0.991 | S. cerevisiae deletion strains, locus YOR231W, strain MKK1, hits give low values 0.984 | S. cerevisiae deletion strains, locus YOR265W, strain rbl2, hits give low values 0.992 | S. cerevisiae deletion strains, locus YOR270C, strain vph1, hits give low values 1.1 | S. cerevisiae deletion strains, locus YOR290C, strain snf2, hits give low values 0.98 | S. cerevisiae deletion strains, locus YOR316C, strain cot1, hits give low values 1.02 | S. cerevisiae deletion strains, locus YPL051W, strain arl3, hits give low values 0.984 | S. cerevisiae deletion strains, locus YPL078C, strain atp4, hits give low values 0.979 | S. cerevisiae deletion strains, locus YPL106C, strain sse1, hits give low values 0.997 | S. cerevisiae deletion strains, locus YPL240C, strain hsp82, hits give low values 0.999 | S. cerevisiae deletion strains, locus YPL241C, strain CIN2, hits give low values 1 | S. cerevisiae deletion strains, locus YPL256C, strain CLN2, hits give low values 0.98 | S. cerevisiae deletion strains, locus YPR119W, strain clb2, hits give low values 1.02 | S. cerevisiae deletion strains, locus YPR141C, strain kar3, hits give low values 1.01 | S. cerevisiae deletion strains, locus YPR163C, strain tif3, hits give low values 1.04 | S. cerevisiae deletion strains, locus YPR167C, strain met16, hits give low values 1.02 | S. cerevisiae deletion strains, strain wtn01, hits give low values 1.04 | S. cerevisiae strains, strain wild type, hits give low values 0.995
